Molecules are shown by their SMILES. Screen size: about 2,100 compounds; about 300 (14%) were called active. Not shown: some 2% with an inconclusive outcome.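 How the source made its calls: active means every replicate test run called active, with the signal falling and half-maximal concentration within twice the top valid dose; inconclusive means the replicate test runs disagree in their calls; inactive means every test run inactive, including effects in the opposite direction.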 Only a sample is shown. Results with a measured potency or affinity are listed apart.

A short description of this assay: inhibitors of PGC1a acetylation in cells, dose response, cell-based, cherry-picked samples (AID 720514).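 Further: actives lower the acetylation signal so they count as inhibitors of PGC1a acetylation.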 The following applies: U2OS PGC1a acetylation, AlphaLISA, overnight; series mostly up to 19.5 µM. For orientation: In Alpha technology, singlet oxygen from a donor bead excites a nearby acceptor bead.
`COC(=O)C(Nc1ccccc1Cl)(c1cc(C)c(O)c(C)c1)C(F)(F)F` (stereo not drawn): the outcome was inactive.
Turning to `CC(C)(C)c1ccc(C(=O)c2c[nH]c(C(=O)NCc3cccnc3)c2)cc1`, the result was inactive.
Then `CCN(CC)CCCn1c(=S)[nH]c2cc(Cl)ccc2c1=O`, with “inactive”; and `N#Cc1ccc(C(=O)CSc2nnc(-c3ccc(C(F)(F)F)cn3)s2)cc1`, with “inactive”; and `O=C(CSc1nc2ccccc2c(=O)n1CC1CCCO1)N1CCN(c2ccccc2)CC1` (stereo not drawn), with “inactive”.
To `Cn1cc(-c2ccc(C(=O)NCc3cccc(Cl)c3)c3occc23)cn1` belongs “inactive”; to `Cc1ccc2[nH]cc(C(=O)CN3CCN(c4ccccc4F)CC3)c2c1`, “inactive”.
Then `O=C(Nc1ccc(OCC(=O)N2CCC(Cc3ccccc3)CC2)cc1)c1ccco1`, with “inactive”; and `COc1ccc(C2C(C(=O)Nc3ccccc3)=C(C)Nc3nc(CCCO)nn32)cc1` (stereo not drawn), with “inactive”; and `COc1ccc(NC(=O)N2CCN(c3ccc([N+](=O)[O-])cc3)CC2)cc1`, with “inactive”.
As to `CC1=CC(C)(C)N2C(=O)C3(SCC(=O)N3c3ccc(F)cc3)c3cc(C)cc1c32` (stereo not drawn), the molecule was called inactive.
With `NC(=O)Cn1cc(C(=O)c2cccs2)c2ccccc21`, the molecule was called inactive.
As for `C[C@@H]1CN([C@@H](C)CO)C(=O)c2c(c3ccccc3n2C)-c2ccccc2CO[C@@H]1CN(C)C(=O)c1ccc(F)cc1`, the outcome was inactive.
To `O=S(=O)(NCc1ccccc1Br)c1ccccc1Br` belongs “inactive”; to `COCCN(C)Cc1nc(C(c2ccccc2)c2ccccc2)no1`, “inactive”; to `Cc1cc(C(F)(F)F)n(-c2nc(C(=O)NNS(=O)(=O)c3ccccc3[N+](=O)[O-])cs2)n1`, “inactive”.
To `O=C(NCCC1=CCCCC1)c1coc(=O)c(Br)c1` belongs “inactive”.
Then `O=C(NCc1cccnc1)c1ccc(NC(=O)c2cccc([N+](=O)[O-])c2)cc1`, with “inactive”; and `COc1cc(/C=C2\SC(=O)NC2=O)ccc1Oc1ccc([N+](=O)[O-])cn1`, with “inactive”.
For the molecule `COc1ccc(CN2CCn3ncc(C(=O)Nc4ccccc4)c3C2=O)cc1`, the molecule was called inactive.
To `COc1ccc(C#Cc2c(-c3ccccc3)n(-c3ccccc3)c3ccc(CO)cc23)cc1` belongs “inactive”; to `CC12CCC(C1)C(C)(C)C2NS(=O)(=O)c1ccc(F)cc1` (stereo not drawn), “inactive”.
Take `COc1ccc(NC(=O)c2sccc2SCc2cccc(C(F)(F)F)c2)cc1`: the molecule was called inactive.
Then `O=C(Cn1c(CN2CCCCC2)nc2ccccc2c1=O)Nc1ccccc1`, with “inactive”; and `COc1ccc(Cn2nnnc2C(C(C)C)N(Cc2ccco2)Cc2cccs2)cc1` (stereo not drawn), with “inactive”; and `COc1ccc(S(=O)(=O)N(C)CC(=O)Nc2cccc(C(C)=O)c2)cc1Cl`, with “inactive”.
Then `COc1cccc(C(=O)/C=C/c2ccc(OCC#N)c(OC)c2)c1`, with “inactive”; and `COc1ccc(S(=O)(=O)NNC(=O)c2csc(-n3nc(C)cc3C(F)(F)F)n2)cc1`, with “inactive”.

Values taken from PubChem BioAssay AID720514 (Broad Institute, 2013).
